# Assay results: PubChem BioAssay (Tox21)
# Results filed as inconclusive are left out. Where a call stands in place of a potency, no number is given. Calls of active or inactive are those of the source. Unless noted, calls come from the whole dose curve.
# Target: Progesterone receptor (Homo sapiens) (UniProt P06401)
# Test: qHTS assay to identify small molecule antagonists of the progesterone receptor (PR) signaling pathway (AID 1346795; active = well fitted inhibition curve with a large enough effect in the signal ratio in the repeat runs, not every such curve was filed as active; the % refers to the signal ratio)
# Conditions: PR-UAS-bla HEK293T, beta-lactamase FRET ratio, 16 h; series mostly up to 92.4 µM
# Summary of the method: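 Fluorescence intensity measured 2 hr after adding beta-lactamase FRET substrate to PR-UAS-bla HEK293T cells that had been co-treated 16 hr with compound and 1 nM R5020 (final concentration) in 2% charcoal-stripped FBS.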
# Progesterone receptor (Homo sapiens), sequence (P06401 whole entry, looked up): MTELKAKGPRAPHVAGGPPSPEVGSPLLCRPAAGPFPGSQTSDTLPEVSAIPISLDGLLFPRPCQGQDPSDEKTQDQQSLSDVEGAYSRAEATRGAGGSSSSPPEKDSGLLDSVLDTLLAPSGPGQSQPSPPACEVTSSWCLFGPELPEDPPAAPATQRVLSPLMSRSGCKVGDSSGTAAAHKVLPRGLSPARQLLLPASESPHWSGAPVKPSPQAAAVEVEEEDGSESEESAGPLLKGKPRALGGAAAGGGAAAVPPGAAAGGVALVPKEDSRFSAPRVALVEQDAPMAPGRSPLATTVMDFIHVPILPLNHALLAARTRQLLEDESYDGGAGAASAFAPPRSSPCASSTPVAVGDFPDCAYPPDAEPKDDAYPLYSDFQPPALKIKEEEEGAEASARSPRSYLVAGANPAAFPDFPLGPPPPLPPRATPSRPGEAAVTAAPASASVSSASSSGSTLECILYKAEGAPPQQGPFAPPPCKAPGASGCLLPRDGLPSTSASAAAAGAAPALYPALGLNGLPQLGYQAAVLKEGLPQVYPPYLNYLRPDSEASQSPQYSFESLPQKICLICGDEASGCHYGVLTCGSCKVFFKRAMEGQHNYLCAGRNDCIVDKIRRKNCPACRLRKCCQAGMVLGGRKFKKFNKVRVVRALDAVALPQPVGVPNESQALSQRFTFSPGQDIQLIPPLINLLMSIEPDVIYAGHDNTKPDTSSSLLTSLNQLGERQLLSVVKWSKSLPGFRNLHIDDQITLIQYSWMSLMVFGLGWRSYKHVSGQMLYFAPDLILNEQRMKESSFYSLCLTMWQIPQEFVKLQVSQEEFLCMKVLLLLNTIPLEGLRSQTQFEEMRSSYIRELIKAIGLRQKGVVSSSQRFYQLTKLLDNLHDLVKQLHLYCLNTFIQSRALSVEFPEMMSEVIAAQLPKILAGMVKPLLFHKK
row,Compound,Potency
1,NCCNC(=O)c1ccc(Cl)cn1,inactive
2,CC1CCN(CCCC(=O)c2ccc(F)cc2)CC1,inactive
3,OCCN1C[C@H](O)[C@@H](O)[C@H](O)[C@H]1CO,inactive
4,CCCCCCC(CCCCCCCCCCC(=O)OCC(COC(C)=O)OC(C)=O)OC(C)=O (stereo unspecified),inactive
5,NC(=O)CCCCC1CCSS1 (stereo unspecified),inactive
6,COc1cc(O)cc(O)c1,inactive
7,C#CC(O)C(CC)CCCC (stereo unspecified),inactive
8,O=C1OC(=O)c2cc([N+](=O)[O-])ccc21,inactive
9,COCCOC(=O)CC#N,inactive
10,c1ccc(CCCc2ccccn2)cc1,inactive
11,CNc1ncnc2nc[nH]c12,inactive
12,N#CCN(CC#N)CCN(CC#N)CC#N,inactive
13,Nc1nc2c(ncn2CCC(CO)CO)c(=O)[nH]1,inactive
14,CCCCCCCCCCCCI,inactive
15,CCC(C)OC(=O)N1CCCCC1CCO (stereo unspecified),inactive
16,CC(C)(C)C(=O)/C=C/c1ccc(Cl)cc1,inactive
17,CC(C)(C)N(CCO)CCO,inactive
18,C=CC(=O)OCCCCCC,inactive
19,NS(=O)(=O)c1cc2c(cc1C(F)(F)F)NC(Cc1ccccc1)NS2(=O)=O (stereo unspecified),inactive

row,Compound,Potency
1,CC1=CC(=O)CCC1,inactive
2,CCCc1ccc(N)cc1,inactive
3,COc1cccc(Br)c1,inactive
4,CC(C)(O)Cc1ccccc1,inactive
5,CCN(CC)C(=O)c1ccc(O)c(OC)c1,inactive
6,CCO[Si](C)(OCC)OCC,inactive
7,COC(=O)CCCCCCCCC(=O)OC,inactive
8,CCC(=O)Nc1cccc(N)c1,inactive
9,Nc1cc(C(Cl)=C(Cl)Cl)c(S(N)(=O)=O)cc1S(N)(=O)=O,inactive
10,CCCCCCCCCCCCCCCCCC(=O)OCCCCCCCCCCCCCC(C)C,inactive
11,NC(=O)c1ncn([C@@H]2O[C@H](CO)[C@@H](O)[C@H]2O)c1N,inactive
12,CCCCCCCCCCC1CO1 (stereo unspecified),inactive
13,NS(=O)(=O)c1cc2c(cc1Cl)NC(CSCc1ccccc1)=NS2(=O)=O,inactive
14,CCc1cc(S(=O)(=O)O)c2cc(C(C)C)cccc1-2,inactive
15,OCC(O)[C@@H](O)[C@H](O)[C@H](O)CO[C@H]1O[C@H](CO)[C@@H](O)[C@H](O)[C@H]1O (stereo partly specified),inactive
16,C=CCOCC(O)CS(=O)(=O)O (stereo unspecified),inactive
17,CCCCCCCCCCCCCCC,inactive
18,C=CCOc1nc(OCC=C)nc(OCC=C)n1,inactive

# Tested on: not listed separately
# Test: qHTS assay to identify small molecule antagonists of the progesterone receptor (PR) signaling pathway - cell viability counter screen (AID 1346798; active = well fitted cell-killing curve with a large enough effect in the repeat runs; note: nearly all actives have a fitted effect of over 50% in size)
# Conditions: PR-UAS-bla HEK293T viability, CellTiter-Glo luminescence, 16 h; series mostly up to 92.4 µM
# Summary of the method: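 CellTiter-Glo luminescence; PR-UAS-bla HEK293T, 3,000 cells/well; compound + R5020, 16 hr, 37C/5% CO2; 30 min RT before read.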
row,Compound,Potency
1,NCCNC(=O)c1ccc(Cl)cn1,inactive
2,CC1CCN(CCCC(=O)c2ccc(F)cc2)CC1,inactive
3,OCCN1C[C@H](O)[C@@H](O)[C@H](O)[C@H]1CO,inactive
4,CCCCCCC(CCCCCCCCCCC(=O)OCC(COC(C)=O)OC(C)=O)OC(C)=O (stereo unspecified),inactive
5,NC(=O)CCCCC1CCSS1 (stereo unspecified),inactive
6,COc1cc(O)cc(O)c1,inactive
7,C#CC(O)C(CC)CCCC (stereo unspecified),inactive
8,O=C1OC(=O)c2cc([N+](=O)[O-])ccc21,inactive
9,COCCOC(=O)CC#N,inactive
10,c1ccc(CCCc2ccccn2)cc1,inactive
11,CNc1ncnc2nc[nH]c12,inactive
12,N#CCN(CC#N)CCN(CC#N)CC#N,inactive
13,Nc1nc2c(ncn2CCC(CO)CO)c(=O)[nH]1,inactive
14,CCCCCCCCCCCCI,inactive
15,CCC(C)OC(=O)N1CCCCC1CCO (stereo unspecified),inactive
16,CC(C)(C)C(=O)/C=C/c1ccc(Cl)cc1,inactive
17,CC(C)(C)N(CCO)CCO,inactive
18,C=CC(=O)OCCCCCC,inactive
19,NS(=O)(=O)c1cc2c(cc1C(F)(F)F)NC(Cc1ccccc1)NS2(=O)=O (stereo unspecified),inactive

row,Compound,Potency
1,CC1=CC(=O)CCC1,inactive
2,CCCc1ccc(N)cc1,inactive
3,COc1cccc(Br)c1,inactive
4,CC(C)(O)Cc1ccccc1,inactive
5,CCN(CC)C(=O)c1ccc(O)c(OC)c1,inactive
6,CCO[Si](C)(OCC)OCC,inactive
7,COC(=O)CCCCCCCCC(=O)OC,inactive
8,CCC(=O)Nc1cccc(N)c1,inactive
9,Nc1cc(C(Cl)=C(Cl)Cl)c(S(N)(=O)=O)cc1S(N)(=O)=O,inactive
10,CCCCCCCCCCCCCCCCCC(=O)OCCCCCCCCCCCCCC(C)C,inactive
11,NC(=O)c1ncn([C@@H]2O[C@H](CO)[C@@H](O)[C@H]2O)c1N,inactive
12,CCCCCCCCCCC1CO1 (stereo unspecified),inactive
13,NS(=O)(=O)c1cc2c(cc1Cl)NC(CSCc1ccccc1)=NS2(=O)=O,inactive
14,CCc1cc(S(=O)(=O)O)c2cc(C(C)C)cccc1-2,inactive
15,OCC(O)[C@@H](O)[C@H](O)[C@H](O)CO[C@H]1O[C@H](CO)[C@@H](O)[C@H](O)[C@H]1O (stereo partly specified),inactive
16,C=CCOCC(O)CS(=O)(=O)O (stereo unspecified),inactive
17,CCCCCCCCCCCCCCC,inactive
18,C=CCOc1nc(OCC=C)nc(OCC=C)n1,inactive

# Tested on: not listed separately
# Test: qHTS assay to identify small molecule agonists of the progesterone receptor (PR) signaling pathway - cell viability counter screen (AID 1346799); note: nearly all actives have a fitted effect of over 45% in size
# Conditions: PR-UAS-bla HEK293T viability, CellTiter-Glo luminescence, 16 h; series mostly up to 92.4 µM
# Summary of the method: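 In parallel with the beta-lactamase readout, cytotoxicity toward PR-UAS-bla HEK293T cells was measured by CellTiter-Glo luminescence following 16 hr compound incubation in 2% charcoal-stripped FBS medium.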
row,Compound,Potency
1,NCCNC(=O)c1ccc(Cl)cn1,inactive
2,CC1CCN(CCCC(=O)c2ccc(F)cc2)CC1,inactive
3,OCCN1C[C@H](O)[C@@H](O)[C@H](O)[C@H]1CO,inactive
4,CCCCCCC(CCCCCCCCCCC(=O)OCC(COC(C)=O)OC(C)=O)OC(C)=O (stereo unspecified),inactive
5,NC(=O)CCCCC1CCSS1 (stereo unspecified),inactive
6,COc1cc(O)cc(O)c1,inactive
7,C#CC(O)C(CC)CCCC (stereo unspecified),inactive
8,O=C1OC(=O)c2cc([N+](=O)[O-])ccc21,inactive
9,COCCOC(=O)CC#N,inactive
10,c1ccc(CCCc2ccccn2)cc1,inactive
11,CNc1ncnc2nc[nH]c12,inactive
12,N#CCN(CC#N)CCN(CC#N)CC#N,inactive
13,Nc1nc2c(ncn2CCC(CO)CO)c(=O)[nH]1,inactive
14,CCCCCCCCCCCCI,inactive
15,CCC(C)OC(=O)N1CCCCC1CCO (stereo unspecified),inactive
16,CC(C)(C)C(=O)/C=C/c1ccc(Cl)cc1,inactive
17,CC(C)(C)N(CCO)CCO,inactive
18,C=CC(=O)OCCCCCC,inactive
19,NS(=O)(=O)c1cc2c(cc1C(F)(F)F)NC(Cc1ccccc1)NS2(=O)=O (stereo unspecified),inactive

row,Compound,Potency
1,CC1=CC(=O)CCC1,inactive
2,CCCc1ccc(N)cc1,inactive
3,COc1cccc(Br)c1,inactive
4,CC(C)(O)Cc1ccccc1,inactive
5,CCN(CC)C(=O)c1ccc(O)c(OC)c1,inactive
6,CCO[Si](C)(OCC)OCC,inactive
7,COC(=O)CCCCCCCCC(=O)OC,inactive
8,CCC(=O)Nc1cccc(N)c1,inactive
9,Nc1cc(C(Cl)=C(Cl)Cl)c(S(N)(=O)=O)cc1S(N)(=O)=O,inactive
10,CCCCCCCCCCCCCCCCCC(=O)OCCCCCCCCCCCCCC(C)C,inactive
11,NC(=O)c1ncn([C@@H]2O[C@H](CO)[C@@H](O)[C@H]2O)c1N,inactive
12,CCCCCCCCCCC1CO1 (stereo unspecified),inactive
13,NS(=O)(=O)c1cc2c(cc1Cl)NC(CSCc1ccccc1)=NS2(=O)=O,inactive
14,CCc1cc(S(=O)(=O)O)c2cc(C(C)C)cccc1-2,inactive
15,OCC(O)[C@@H](O)[C@H](O)[C@H](O)CO[C@H]1O[C@H](CO)[C@@H](O)[C@H](O)[C@H]1O (stereo partly specified),inactive
16,C=CCOCC(O)CS(=O)(=O)O (stereo unspecified),inactive
17,CCCCCCCCCCCCCCC,inactive
18,C=CCOc1nc(OCC=C)nc(OCC=C)n1,inactive
